# Test results taken from the supplement of paper PMC7411640.
# Structures can show the parent of a compound that is named as a salt.
# Test system: MDA-MB-468
# Assay: phospho-S6 immunofluorescence (DAPI-normalised), per-plate z-score; higher = higher phospho-S6 signal (less pathway suppression)
# Details: 24 h
# Protocol: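 GPCR-targeted compound library (MedChemExpress HY-L006) tested on MDA-MB-468 PTEN-null TNBC cells in 384-well plates at 0.1, 1 or 10 uM, combined with vehicle, GDC0941 450 nM or lapatinib 1 uM, for 24 h. Phospho-S6 (S240/244) immunofluorescence normalised to DAPI and expressed as a per-plate z-score; values are the mean of biological triplicates.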
SMILES,phospho-S6 immunofluorescence (z-score) (co-treatment: GDC0941 450 nM),phospho-S6 immunofluorescence (z-score) (co-treatment: lapatinib 1 uM),phospho-S6 immunofluorescence (z-score) (co-treatment: vehicle)
CC(C)(C(=O)O)c1ccc(C(O)CCCN2CCC(C(O)(c3ccccc3)c3ccccc3)CC2)cc1 (configuration not stated) [Fexofenadine (hydrochloride)] (compound 10 µM),-0.31,-0.84,-0.42
OCc1cc(C(O)CNCCCCCCOCCCCc2ccccc2)ccc1O (configuration not stated) [Salmeterol (xinafoate)] (compound 10 µM),1.01,-2.27,2.28
COc1cc(C(=O)N(CCCc2ccccc2)Cc2ccc(CC(=O)O)cc2)cc(OC)c1C (compound 10 µM),-0.21,0.49,-0.17
CN(C)CCOC(c1ccccc1)c1ccccc1 [Diphenhydramine (hydrochloride)] (compound 10 µM),-0.32,-0.09,0.32
C[C@H]1C[C@H]2[C@@H]3CCC4=CC(=O)C=C[C@]4(C)[C@@]3(F)[C@@H](O)C[C@]2(C)[C@@]1(O)C(=O)CO [Betamethasone] (compound 10 µM),-1.59,1.5,-0.96
COc1ccccc1Oc1c(NS(=O)(=O)c2ccc(C)cn2)nc(-c2ccncc2)nc1OC [Avosentan] (compound 10 µM),-0.03,-0.67,-0.65
COc1ccc(N2CCOCC2)c2sc(NC(=O)N3CCC(C)(O)CC3)nc12 [Tozadenant] (compound 10 µM),0.02,0.77,0.82
CN(C)CCc1c[nH]c2ccc(Cn3cncn3)cc12 [Rizatriptan (benzoate)] (compound 10 µM),-1.62,0.19,-1.1
CC(C)(C)NCC(O)c1ccc(O)c(CO)c1 (configuration not stated) [Salbutamol (hemisulfate)] (compound 10 µM),0.44,1.46,0.8
CCCC1O[C@@H]2C[C@H]3[C@@H]4CCC5=CC(=O)C=C[C@]5(C)[C@H]4[C@@H](O)C[C@]3(C)[C@]2(C(=O)CO)O1 (some centres not stated) [Budesonide] (compound 10 µM),-0.53,-0.12,-0.2
CCC1(c2c[nH]cn2)Cc2ccccc2C1 [Atipamezole] (compound 10 µM),0.08,-0.83,0.81
CC(C)OC(=O)N1CCC(Oc2ncnc3c2cnn3-c2ccc(S(C)(=O)=O)cc2F)CC1 (compound 10 µM),-0.32,-0.15,-0.38
CC(C)c1cc(-c2ccc(F)c3ccccc23)nc(N)n1 (compound 10 µM),-1.03,1.27,1.08
CCOc1ccccc1OCCN[C@H](C)Cc1ccc(OC)c(S(N)(=O)=O)c1 [Tamsulosin] (compound 10 µM),-1.32,0.1,-0.53
CC1(C)CN2C(CSC(=NC3CCCCC3)NC3CCCCC3)=CSC2=N1 [IT1t (dihydrochloride)] (compound 10 µM),-2.08,-0.41,-1.11
Cc1c(-c2ccccc2)oc2c(C(=O)OCCN3CCCCC3)cccc2c1=O [Flavoxate (hydrochloride)] (compound 10 µM),0.25,0.29,0.07
Cc1ccc(Sc2ccccc2N2CCNCC2)c(C)c1 [Vortioxetine (hydrobromide)] (compound 10 µM),-5.79,-11.4,-9.37
c1cc(CN2CCCNCCNCCCNCC2)ccc1CN1CCCNCCNCCCNCC1 [Plerixafor] (compound 10 µM),-0.31,0.01,0.2
O=C1CC2(CCCC2)CC(=O)N1CCCCN1CCN(c2ncccn2)CC1 [Buspirone (hydrochloride)] (compound 10 µM),0.3,0.17,0.69
CC(CN(C)C)CN1c2ccccc2CCc2ccccc21 (configuration not stated) [Trimipramine (maleate)] (compound 10 µM),-1.05,-2.53,-0.39
CC(=O)Nc1cccc2c1c(Sc1ccc(Cl)cc1)c(C)n2CC(=O)O (compound 10 µM),0.52,0.08,-0.17
COc1cc(NC(=O)c2ccccn2)ccc1Cl (compound 10 µM),-0.65,-0.21,0.28
N[C@@H](Cc1ccc(O)c(O)c1)C(=O)O (compound 10 µM),-0.94,-0.12,-0.55
CN(C)CCCN1c2ccccc2Sc2ccccc21 [Promazine (hydrochloride)] (compound 10 µM),-0.07,-1.25,0.4
O=C(O[C@H]1CN2CCC1CC2)N1CCc2ccccc2[C@@H]1c1ccccc1 [Solifenacin (Succinate)] (compound 10 µM),1.65,1.13,-0.65
CCCCC[C@H](O)/C=C/[C@H]1[C@H](O)CC(=O)[C@@H]1CCCCCCC(=O)O [Prostaglandin E1] (compound 10 µM),-0.04,1.48,-0.27
CC1(C)O[C@@H]2C[C@H]3[C@@H]4CCC5=CC(=O)C=C[C@]5(C)[C@@]4(F)[C@@H](O)C[C@]3(C)[C@]2(C(=O)CO)O1 [Triamcinolone (acetonide)] (compound 10 µM),-1.69,1.39,-1.2

SMILES,phospho-S6 immunofluorescence (z-score) (co-treatment: GDC0941 450 nM),phospho-S6 immunofluorescence (z-score) (co-treatment: lapatinib 1 uM),phospho-S6 immunofluorescence (z-score) (co-treatment: vehicle)
CN1N=C2CCN(C(=O)[C@@H](COCc3ccccc3)NC(=O)C(C)(C)N)C[C@@]2(Cc2ccccc2)C1=O [Capromorelin (Tartrate)] (compound 10 µM),-0.05,-0.67,-0.14
CC(N)(C(=O)O)c1ccc(C(=O)O)cc1 (racemic) (compound 10 µM),0.62,0,0.84
CN(C)C(=O)N[C@H]1CC[C@H](CCN2CCN(c3cccc(Cl)c3Cl)CC2)CC1 [Cariprazine (hydrochloride)] (compound 10 µM),0.26,-1.23,1.3
CN1CCN(C(=O)c2cc3cc(Cl)ccc3[nH]2)CC1 (compound 10 µM),0.27,-0.96,0.18
O=c1n(CCCN2CCN(c3cccc(Cl)c3)CC2)nc2ccccn12 [Trazodone (hydrochloride)] (compound 10 µM),0.41,0.08,-0.51
CC(C)N(CCCCOCC(=O)NS(C)(=O)=O)c1cnc(-c2ccccc2)c(-c2ccccc2)n1 (compound 10 µM),0.87,0.26,-0.38
CCCCCN(CCCOC)C(=O)C(CCC(=O)O)NC(=O)c1ccc(Cl)c(Cl)c1 (configuration not stated) [Loxiglumide] (compound 10 µM),0.5,0.64,0.51
COc1ccc2ccc(=O)oc2c1CC=C(C)C [Osthole] (compound 10 µM),0.06,0.19,0.23
Nc1nc(N)nc(-c2cc(Cl)ccc2Cl)n1 [Irsogladine] (compound 10 µM),-0.7,0.22,-1.11
CCCCC[C@H](O)/C=C/[C@H]1[C@H](O)CC(=O)[C@@H]1C/C=C\CCCC(=O)O [Prostaglandin E2] (compound 10 µM),-0.11,1.46,-0.52
CC(C)=CCC/C(C)=C/CC/C(C)=C/CSc1ccccc1C(=O)O [Salirasib] (compound 10 µM),0.9,0.86,-0.02
Cc1nc(C(=O)N2CCC[C@H]2Cc2nnc(-c3ccccc3)o2)c(-c2ccccc2F)s1 (compound 10 µM),0.95,0.29,0.17
CCN(CC)CCOC(=O)[C@@H](Cc1cccc2ccccc12)C[C@@H]1CCCO1 [Naftidrofuryl (oxalate)] (compound 10 µM),-1.27,-0.87,-1.37
Cc1cc(OCCCS(C)(=O)=O)cc(C)c1-c1cccc(COc2ccc3c(c2)OC[C@H]3CC(=O)O)c1 (compound 10 µM),-1.06,0.1,-0.32
Cc1ccc(NC(=S)NNc2c([N+](=O)[O-])cc(C(F)(F)F)cc2[N+](=O)[O-])cc1Cl (compound 10 µM),0.79,-0.44,-0.73
CN1CCC(OC(c2ccccc2)c2ccccc2)CC1 [Diphenylpyraline (hydrochloride)] (compound 10 µM),0.68,0.42,-0.04
CC[C@H](NC(=O)c1c(C)c(-c2ccccc2)nc2ccccc12)c1ccccc1 (compound 10 µM),-4.55,-3.25,-1.64
Clc1ccc2c(c1)N=C(N1CCNCC1)c1ccccc1N2 [N-Desmethylclozapine] (compound 10 µM),-0.56,-3.16,-0.88
CCCCCCOc1nsnc1C1=CCCN(C)C1 [Xanomeline (oxalate)] (compound 10 µM),-0.72,-0.5,1.16
CCCN[C@H]1CCc2nc(N)sc2C1 [Pramipexole (dihydrochloride)] (compound 10 µM),0.87,0.31,0.17
NC(N)=Nc1nc(CSCC/C(N)=N/S(N)(=O)=O)cs1 [Famotidine] (compound 10 µM),-1.24,-0.34,-0.29
C[C@H](Cc1cc2c(c(C(N)=O)c1)N(CCCO)CC2)NCCOc1ccccc1OCC(F)(F)F [Silodosin] (compound 10 µM),-0.57,-0.02,0.57
Cc1cc2c(s1)Nc1ccccc1N=C2N1CCN(C)CC1 [Olanzapine] (compound 10 µM),0.77,0.3,0.35
CC(CN1c2ccccc2Sc2ccccc21)N(C)C (configuration not stated) [Promethazine (hydrochloride)] (compound 10 µM),-1.86,-2.76,-0.84
CCCN(CCN1CCN(c2ccccc2OC)CC1)C1CCc2ncsc2C1 (configuration not stated) [ST-836 (hydrochloride)] (compound 10 µM),0.29,-0.62,0.1
NC(=O)[C@@H]1CCCC[C@@H]1C(=O)Nc1ccc(Cl)c(Cl)c1 (compound 10 µM),0.33,-0.14,0.47
CC(C)(Cc1ccc2ccccc2c1)NC[C@@H](O)COc1cccc(Cl)c1C#N [NPS-2143 (hydrochloride)] (compound 10 µM),-6,-12.2,-9.7
